Over roughly 2,900 compounds, “NF-kB SEAP reporter activity, fold change vs agonist alone” has its median near 0.99; the highest 2% begin near 2.6. The entries come from a sample that favours the highest values as a whole.
What was measured:
[1] = system: RAW-Dual; assay: NF-kB SEAP reporter activity, fold change vs agonist alone; cytotoxicity flag (confluency mask): not cytotoxic; higher = enhanced NF-kB activity
Procedure, shortened: (§1)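 RAW-Dual macrophages (50,000 cells/well in DMEM, 384-well plates) received 50 nL of library stock by pin tool, then a PRR agonist 1 h later, and were kept at 37 °C, 5% CO2. After 20 hours, supernatant was read for IRF by QuantiLuc luminescence and for NF-κB by QuantiBlue absorbance at 620 nm. Reporter activity is fold change over agonist-alone wells. Cytotoxic wells had IncuCyte confluency below 70% of agonist controls in both mask sets.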

[2] = system: RAW-Dual; assay: NF-kB SEAP reporter activity, fold change vs agonist alone; higher = enhanced NF-kB activity
Procedure, shortened: as §1

[3] = system: RAW-Dual; assay: NF-kB SEAP reporter activity, fold change vs agonist alone; cytotoxicity flag (confluency mask): cytotoxic (confluency <70% of control); higher = enhanced NF-kB activity
Procedure, shortened: as §1

[4] = agonist: ODN 1826 (TLR9) 0.5 ug/mL
[5] = agonist: Pam2CSK4 (TLR2/6) 0.1 ug/mL
[6] = agonist: Pam3CSK4 (TLR2/1) 0.1 ug/mL
[7] = library stock concentration (final ~1000-fold dilution): 10 mM, cytotoxicity flag (confluency mask): not cytotoxic, agonist: Imiquimod (TLR7) […]
[8] = library stock concentration (final ~1000-fold dilution): 10 mM, cytotoxicity flag (confluency mask): not cytotoxic, agonist: MPLA (TLR4) […]

How did the “NF-kB SEAP reporter activity” value ([1]; agonist: LPS (TLR4) 0.1 ug/mL) turn out when CC(=O)C1CCC2C3CC=C4CC(O)CCC4(C)C3CCC12C (centres undefined) (library stock concentration (final ~1000-fold dilution): 10 mM) was run?
Its value is 1.1.

What about the “NF-kB SEAP reporter activity” value [1, 4] of the same molecule?
Its value is 0.897.

And the “NF-kB SEAP reporter activity” value [1, 5]?
Its value is 0.904.

And the “NF-kB SEAP reporter activity” value [1, 6]?
Its value is 0.972.

CC(=O)C1CCC2C3CC=C4CC(O)CCC4(C)C3CCC12C (centres undefined) was tested. Which “NF-kB SEAP reporter activity” value [2, 7] did it give?
The value was 1.07.

What about the “NF-kB SEAP reporter activity” value [2, 8] of the same molecule?
Its value is 1.3.

Which “NF-kB SEAP reporter activity” value ([1]; agonist: LPS (TLR4) 0.1 ug/mL) does the source give for N#Cc1ccc(COCC2OC(n3c(NCc4ccc(Cl)c(Cl)c4)nc4c(N)ncnc43)C(O)C2O)cc1 (centres undefined) (library stock concentration (final ~1000-fold dilution): 10 mM) here?
Its value is 0.934.

And the “NF-kB SEAP reporter activity” value [1, 4]?
Its value is 1.01.

What about the “NF-kB SEAP reporter activity” value [1, 5] of the same molecule?
The value was 0.742.

What about the “NF-kB SEAP reporter activity” value [1, 6] of the same molecule?
The value was 0.944.

Which “NF-kB SEAP reporter activity” value [2, 7] does the source give for N#Cc1ccc(COCC2OC(n3c(NCc4ccc(Cl)c(Cl)c4)nc4c(N)ncnc43)C(O)C2O)cc1 (centres undefined) here?
Its value is 0.762.

What about the “NF-kB SEAP reporter activity” value [2, 8] of the same molecule?
Its value is 0.966.

For Cc1ccc(NC(=O)Nc2cc(-c3ccccc3-c3nnn[nH]3)ccc2N(CC(C)C)CC(C)C)cc1 (library stock concentration (final ~1000-fold dilution): 10 mM), which “NF-kB SEAP reporter activity” value ([3]; agonist: LPS (TLR4) 0.1 ug/mL) is on record?
Its value is 1.16.

And the “NF-kB SEAP reporter activity” value [3, 4]?
The value was 0.54.

And the “NF-kB SEAP reporter activity” value [3, 5]?
The value was 0.207.

And the “NF-kB SEAP reporter activity” value [3, 6]?
Its value is 0.333.

Cc1ccc(NC(=O)Nc2cc(-c3ccccc3-c3nnn[nH]3)ccc2N(CC(C)C)CC(C)C)cc1 was tested. Which “NF-kB SEAP reporter activity” value ([2]; library stock concentration (final ~1000-fold dilution): 10 mM, cytotoxicity flag (confluency mask): cytotoxic (confluency <70% of control), agonist: Imiquimod (TLR7) […]) did it give?
Its value is 0.81.

What about the “NF-kB SEAP reporter activity” value ([2]; library stock concentration (final ~1000-fold dilution): 10 mM, cytotoxicity flag (confluency mask): cytotoxic (confluency <70% of control), agonist: MPLA (TLR4) […]) of the same molecule?
The value was 1.25.

How did the “NF-kB SEAP reporter activity” value ([1]; agonist: LPS (TLR4) 0.1 ug/mL) turn out when COc1ccc(CC(N)C(=O)NC2C(CO)OC(n3cnc4c(N(C)C)ncnc43)C2O)cc1.Cl.Cl (centres undefined) (library stock concentration (final ~1000-fold dilution): 10 mM) was run?
The value was 0.584.

And the “NF-kB SEAP reporter activity” value [1, 4]?
The value was 0.469.

What about the “NF-kB SEAP reporter activity” value [1, 5] of the same molecule?
The value was 0.13.

What about the “NF-kB SEAP reporter activity” value [1, 6] of the same molecule?
The value was 0.256.

Which “NF-kB SEAP reporter activity” value [2, 7] does the source give for COc1ccc(CC(N)C(=O)NC2C(CO)OC(n3cnc4c(N(C)C)ncnc43)C2O)cc1.Cl.Cl (centres undefined) here?
Its value is 0.438.

And the “NF-kB SEAP reporter activity” value [2, 8]?
The value was 1.12.

With NC(=O)c1cnc2[nH]ccc2c1NC1C2CC3CC1CC(O)(C3)C2 (centres undefined) (library stock concentration (final ~1000-fold dilution): 10 mM) as the molecule, how does the “NF-kB SEAP reporter activity” value ([1]; agonist: LPS (TLR4) 0.1 ug/mL) read?
Its value is 0.305.

And the “NF-kB SEAP reporter activity” value [1, 4]?
Its value is 0.398.

What about the “NF-kB SEAP reporter activity” value [1, 5] of the same molecule?
The value was 0.242.

And the “NF-kB SEAP reporter activity” value [1, 6]?
Its value is 0.31.

NC(=O)c1cnc2[nH]ccc2c1NC1C2CC3CC1CC(O)(C3)C2 (centres undefined) was tested. Which “NF-kB SEAP reporter activity” value [2, 7] did it give?
Its value is 0.334.

What about the “NF-kB SEAP reporter activity” value [2, 8] of the same molecule?
Its value is 0.347.

Which “NF-kB SEAP reporter activity” value [2, 7] does the source give for CC(NC(=Nc1cccc2ncccc12)NC#N)c1ccccc1 (centres undefined) here?
Its value is 0.897.

And the “NF-kB SEAP reporter activity” value [2, 8]?
Its value is 1.12.

Which results are given for CC(NC(=O)CCc1nc2ccccc2c(=O)[nH]1)c1ccccc1 (centres undefined)?
NF-kB SEAP reporter activity [2, 7]: 1.03; NF-kB SEAP reporter activity [2, 8]: 1.03

Which results are given for CC(NC(=O)c1ccccc1N=Cc1c(O)ccc2ccccc12)c1ccccc1 (centres undefined) (library stock concentration (final ~1000-fold dilution): 10 mM)?
NF-kB SEAP reporter activity ([1]; agonist: LPS (TLR4) 0.1 ug/mL): 5.11; NF-kB SEAP reporter activity [1, 4]: 1.72; NF-kB SEAP reporter activity [1, 5]: 0.843; NF-kB SEAP reporter activity [1, 6]: 1.53

How did the “NF-kB SEAP reporter activity” value ([1]; agonist: LPS (TLR4) 0.1 ug/mL) turn out when CC(C(=O)Nc1cccc(N=Cc2c(O)ccc3ccccc23)c1)c1ccccc1 (centres undefined) (library stock concentration (final ~1000-fold dilution): 10 mM) was run?
Its value is 6.64.

What about the “NF-kB SEAP reporter activity” value [1, 4] of the same molecule?
Its value is 2.52.

What about the “NF-kB SEAP reporter activity” value [1, 5] of the same molecule?
Its value is 1.5.

What about the “NF-kB SEAP reporter activity” value [1, 6] of the same molecule?
The value was 1.74.

What does the source list for CC(NC(=O)c1ccccc1N=Cc1c(O)ccc2ccccc12)c1ccccc1 (centres undefined)?
NF-kB SEAP reporter activity [2, 7]: 1.56; NF-kB SEAP reporter activity [2, 8]: 2.25

Which “NF-kB SEAP reporter activity” value ([1]; agonist: LPS (TLR4) 0.1 ug/mL) does the source give for CC(NC(=O)CCc1nc2ccccc2c(=O)[nH]1)c1ccccc1 (centres undefined) (library stock concentration (final ~1000-fold dilution): 10 mM) here?
Its value is 0.987.

And the “NF-kB SEAP reporter activity” value [1, 4]?
Its value is 1.32.

And the “NF-kB SEAP reporter activity” value [1, 5]?
Its value is 0.95.

And the “NF-kB SEAP reporter activity” value [1, 6]?
Its value is 1.25.

For CC(NC(=Nc1cccc2ncccc12)NC#N)c1ccccc1 (centres undefined) (library stock concentration (final ~1000-fold dilution): 10 mM), which “NF-kB SEAP reporter activity” value ([1]; agonist: LPS (TLR4) 0.1 ug/mL) is on record?
The value was 1.34.

And the “NF-kB SEAP reporter activity” value [1, 4]?
The value was 1.07.

What about the “NF-kB SEAP reporter activity” value [1, 5] of the same molecule?
Its value is 1.13.

What about the “NF-kB SEAP reporter activity” value [1, 6] of the same molecule?
Its value is 1.29.

Which results are given for CC(C(=O)Nc1cccc(N=Cc2c(O)ccc3ccccc23)c1)c1ccccc1 (centres undefined)?
NF-kB SEAP reporter activity [2, 7]: 1.67; NF-kB SEAP reporter activity [2, 8]: 2.34

What does the source list for CCN1CCN(Cc2ccc(-c3cc4c(NC(C)c5ccccc5)ncnc4[nH]3)cc2)CC1 (centres undefined)?
NF-kB SEAP reporter activity [2, 7]: 1.59; NF-kB SEAP reporter activity [2, 8]: 0.93

CCN1CCN(Cc2ccc(-c3cc4c(NC(C)c5ccccc5)ncnc4[nH]3)cc2)CC1 (centres undefined) (library stock concentration (final ~1000-fold dilution): 10 mM) was tested. Which “NF-kB SEAP reporter activity” value ([1]; agonist: LPS (TLR4) 0.1 ug/mL) did it give?
The value was 0.832.

What about the “NF-kB SEAP reporter activity” value [1, 4] of the same molecule?
Its value is 0.215.

What about the “NF-kB SEAP reporter activity” value [1, 5] of the same molecule?
Its value is 1.02.

And the “NF-kB SEAP reporter activity” value [1, 6]?
Its value is 1.01.

For CN1CCC(c2c(O)cc(O)c3c(=O)cc(-c4ccccc4Cl)oc23)C(O)C1.Cl (centres undefined), which “NF-kB SEAP reporter activity” value [2, 7] is on record?
The value was 1.64.

What about the “NF-kB SEAP reporter activity” value [2, 8] of the same molecule?
The value was 1.49.

For CN1CCC(c2c(O)cc(O)c3c(=O)cc(-c4ccccc4Cl)oc23)C(O)C1.Cl (centres undefined) (library stock concentration (final ~1000-fold dilution): 10 mM), which “NF-kB SEAP reporter activity” value ([1]; agonist: LPS (TLR4) 0.1 ug/mL) is on record?
The value was 0.188.

What about the “NF-kB SEAP reporter activity” value [1, 4] of the same molecule?
The value was 0.968.

And the “NF-kB SEAP reporter activity” value [1, 5]?
The value was 0.469.

What about the “NF-kB SEAP reporter activity” value [1, 6] of the same molecule?
Its value is 1.44.

With CC1(N)CCN(c2cnc(-c3cccc(Cl)c3Cl)c(N)n2)CC1.Cl (library stock concentration (final ~1000-fold dilution): 10 mM) as the molecule, how does the “NF-kB SEAP reporter activity” value ([1]; agonist: LPS (TLR4) 0.1 ug/mL) read?
The value was 1.2.

And the “NF-kB SEAP reporter activity” value [1, 4]?
Its value is 0.647.

And the “NF-kB SEAP reporter activity” value [1, 5]?
Its value is 0.778.

And the “NF-kB SEAP reporter activity” value [1, 6]?
Its value is 0.701.

With CC1(N)CCN(c2cnc(-c3cccc(Cl)c3Cl)c(N)n2)CC1.Cl as the molecule, how does the “NF-kB SEAP reporter activity” value [2, 7] read?
The value was 1.11.

And the “NF-kB SEAP reporter activity” value [2, 8]?
The value was 1.18.

Cl.NCCCCC(N)C(=O)O (centres undefined) was tested. Which “NF-kB SEAP reporter activity” value ([2]; library stock concentration (final ~1000-fold dilution): 10 mM water, cytotoxicity flag (confluency mask): not cytotoxic, agonist: Imiquimod (TLR7) […]) did it give?
Its value is 0.925.

What about the “NF-kB SEAP reporter activity” value ([2]; library stock concentration (final ~1000-fold dilution): 10 mM water, cytotoxicity flag (confluency mask): not cytotoxic, agonist: MPLA (TLR4) […]) of the same molecule?
The value was 1.06.

Source: the supplement of paper PMC10037445
